Source: PubChem BioAssay
An excerpt weighted towards active compounds, which were near 4% of everything screened.
TWEAK Fn14 block = inhibitors of TWEAK-Fn14 interaction signaling; TWEAK-stimulated Fn14 reporter cells, luciferase luminescence, 8 h; inhibition, % at 10 µM; 360,000 compounds, 2% hits; in the data active = inhibition above about 50%
HIF-2a block = HIF-2a inhibition | 786-0 RCC cells HIF-2a reporter, luciferase luminescence, overnight | inhibition, % at 18.8 µM | 360,000 compounds, 0.72% hits;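 active = inhibition of the luminescence signal of 40% or more relative to plate controls, in a single-dose primary screen at 18.75 µM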
TROY NFkB inh = TROY signaling inhibition; Q293 LMP1-TROYcd NF-kB luciferase reporter, 4 h; inhibition, % at 10 µM; 360,000 compounds, 0.98% hits; AID 1347056;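 active = compounds whose plate-normalised and pattern-corrected inhibition of the luciferase reporter signal at the single screening dose is 50% or more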
KKLEB tox = reduces viability of KKLEB cystic fibrosis airway cells | AID 602141 | 360,000 compounds, 0.36% hits | activity change (cytotoxicity), % at 5 µM | KKLEB CF airway cells viability, ATPlite luminescence, overnight; hits give low values; cells stimulated with P. aeruginosa culture filtrate;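 active = corrected activity change at or below -50% at 5 µM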
Peg3 prom inh = reduces Peg3 promoter-driven luciferase expression in HeLa; HeLa PEG-Prom luciferase reporter, luminescence, overnight; inhibition, % at 20 µM; 360,000 compounds, 1.7% hits; AID 588405;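 active = inhibition of at least 50% at 20 µM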
CF NFkB inh = cystic fibrosis NF-kB activation inhibition; KKLEB NF-kB-GFP reporter, PAF-induced, GFP fluorescence overnight; inhibition, % at 5 µM; 360,000 compounds, 0.86% hits; AID 588850;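 active = at least 50% inhibition at 5 µM, scaled per plate between neutral and stimulator controls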;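 also: PAF is a Pseudomonas aeruginosa culture filtrate used as stimulus; plate controls were PAF-stimulated DMSO wells for no effect and unstimulated DMSO wells for full effect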
Starred values were filed as active, the others as inactive; x = no result given.

SMILES	TWEAK Fn14 block	HIF-2a block	TROY NFkB inh	KKLEB tox	Peg3 prom inh	CF NFkB inh
O=c1[nH]c(=O)c2[nH]c(=S)n(-c3ccccc3)c2[nH]1	14.3	-6.1	-17.5	11.1	15.0	8.8
O=C(CCCNS(=O)(=O)c1ccc(F)cc1)Nc1ccc(F)cc1	97.2*	5.1	1.0	0.2	8.8	-19.8
Cc1ccc(N2CC(C(=O)OCC(=O)Nc3cccc(Cl)c3C)CC2=O)cc1 (configuration not stated)	-6.5	10.8	6.7	-6.9	-1.7	6.8
Cc1ccc(CNC(=O)c2cc3c(s2)CN(Cc2ccccc2)C3)cc1	11.6	9.3	-2.4	-13.4	-2.5	18.8
COC(=O)c1ccc(-c2ccc(C(c3c(C)[nH][nH]c3=O)c3c(C)[nH][nH]c3=O)o2)cc1	55.7*	-24.7	13.0	3.5	-47.5	1.4
CCc1nnc(NC(=O)CCc2ccc(C)o2)s1	2.3	-7.5	3.2	-1.5	-17.6	11.3
COc1ccc(C(=O)Nc2ccc(N3CCOCC3)cc2)cc1S(=O)(=O)N1CCOCC1	0.1	-8.0	36.6	-1.4	2.7	7.2
OC(c1cc(-c2cccc(Cl)c2)nc2ccccc12)C1CCCCN1 (configuration not stated)	-1.3	-19.1	-18.7	-24.1	103.9*	40.7
COc1cccc(/C=C/C(=O)OCC(=O)c2c[nH]c3ccccc23)c1OC	55.5*	-27.3	34.0	-1.4	-0.7	-18.7
Cn1c2ccccc2c(=O)c2cc(C#Cc3cccc(N)c3)ccc21	-116.6	-274.6	-52.4	0.0	-286.1	-124.2
CCOc1ccc(N(CC(=O)NC2CC3CCC2C3)S(=O)(=O)c2ccc(C)cc2)cc1 (configuration not stated)	-12.9	22.1	-0.7	-5.8	25.8	25.7
CCC(=O)N1CCN(C(C)=O)C1c1ccccc1 (configuration not stated)	28.1	5.8	-9.1	1.3	15.6	9.2
CC(C)CC(N)c1csc(Nc2cc(Oc3ccccc3)ncn2)n1 (configuration not stated)	-21.2	5.2	16.7	8.2	63.2*	36.5
CC(CC(=O)N1CCN(c2cccc(Cl)c2)CC1)S(=O)(=O)c1ccc2c(c1)NC(=O)CO2 (configuration not stated)	58.6*	1.6	47.4	-1.3	16.2	-2.9
c1ccc(COc2ncnc3c2ncn3CCCN2CCN(Cc3cccc4ccccc34)CC2)cc1	42.6	-20.9	30.1	-7.7	101.2*	1.0
CC(=O)N1/C(=C/c2ccc(N(C)C)cc2)C(=O)c2ccccc21	86.1*	-10.1	66.5*	-12.2	32.8	48.1
Nc1ccc(Oc2ccccc2-c2ccccc2)cc1	82.5*	91.0*	68.5*	6.1	49.2	0.2
C#CCOC(=O)CCCC(=O)Nc1ccccc1OC	-25.4	9.1	0.1	-2.7	7.4	-0.6
CCCCC(CC)CO (configuration not stated)	2.9	7.8	9.5	8.2	109.6*	17.7
O=c1cc(-c2ccncc2)oc2c1ccc1ccccc12	22.3	-12.9	-20.1	-11.7	79.5*	-12.8
Cc1nnc2sc(-c3ccccn3)nn12	5.7	3.3	12.9	5.2	-8.6	5.2
CC(=O)C1=C(O)CC(c2ccccc2)CC1=NCCc1c(C)[nH]c2ccc(C)cc12 (configuration not stated)	21.6	4.0	6.6	-2.3	-0.7	0.1
CCOC(=O)CCSc1nc(C)c2cc(OC)ccc2n1	-31.3	-23.4	-47.1	-13.7	-304.7	-14.3
O=c1cc(-c2cccc(F)c2)oc2ccccc12	-29.0	-176.3	31.6	-3.8	-109.7	-28.9
Cc1ccccc1CC(=O)N1CCCC(CCC(=O)N2CCN(c3ccccn3)CC2)C1 (configuration not stated)	11.7	1.5	19.3	8.2	17.0	-2.0
Cc1cnc(C(=O)N(c2ccccc2)C(c2ccccc2)c2nc3ccccc3[nH]2)cn1 (configuration not stated)	-2.4	-159.2	-32.1	-4.9	-130.4	-19.4
CCOC(=O)c1cccc(N2C(=O)C3C(C2=O)C2C=CC3C23CC3)c1 (configuration not stated)	88.5*	14.0	x	13.7	13.7	-8.6
COC(=O)/C(C#N)=C/c1c(Oc2cccc(C)c2)nc2ccccn2c1=O	2.9	13.2	1.4	-9.0	21.2	6.8
CC1CCCC(NC(=O)COC(=O)Cc2ccc(Br)cc2)C1C (configuration not stated)	-18.0	6.6	-25.7	12.7	12.9	4.1
